{"source": "the supplement of paper PMC9135407", "system": "primary human hepatic stellate cells (donor 1)", "experiment": "scaled lipid accumulation score (0 = DMSO-like, 1 = nortriptyline-like); higher = stronger HSC inactivation (lipid re-accumulation), active = hit call of the paper", "settings": "48 h", "key": {"[1]": {"settings": "library stock concentration: 10 mM"}, "[2]": {"settings": "library stock concentration: 3.33 mM"}, "[3]": {"settings": "library stock concentration: 1 mM"}, "[4]": {"settings": "library stock concentration: 5.1 mM"}}, "note": "Where “and” joins values, the source holds several entries; their conditions need not be identical. Equal values may be shown once. Where a name gives a salt, the structure may show the parent alone. In all, about 5,800 compounds went through this assay and about 620 (11%) showed activity.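 Rule for the calls: active = score above a cut-off or among the top three wells of a plate; in these data no inactive exceeds 0.85.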 Shown is part of a subset that was picked to be rich in actives.", "data": [{"smiles": "COc1cccc(C2(O)CCCCC2CN(C)C)c1", "note": "(centres undefined) [Tramadol]", "values": [{"measurement": "scaled lipid accumulation score", "setting": "[1]", "value": "0.009 (inactive)"}]}, {"smiles": "COc1cccc(C2(O)CCCCC2CN(C)C)c1", "note": "(centres undefined) [Tramadol HCl]", "values": [{"measurement": "scaled lipid accumulation score", "setting": "library stock concentration: 7.6 mM", "value": "≤ 0 (inactive)"}]}, {"smiles": "COc1cccc(C2(O)CCCCC2CN(C)C)c1", "note": "(centres undefined) [Tramadol hydrochloride]", "values": [{"measurement": "scaled lipid accumulation score", "setting": "library stock concentration: 6.7 mM", "value": "≤ 0 (inactive)"}]}, {"smiles": "COc1ccc(CCN)cc1OC", "note": "[Homoveratrylamine]", "values": [{"measurement": "scaled lipid accumulation score", "setting": "[1]", "value": "0.046 (inactive)"}]}, {"smiles": "C=CCN1C[C@H](C(=O)N(CCCN(C)C)C(=O)NCC)C[C@@H]2c3cccc4[nH]cc(c34)C[C@H]21", "note": "[Cabergoline]", "values": [{"measurement": "scaled lipid accumulation score", "setting": "library stock concentration: 4.4 mM", "value": "0.368 (inactive)"}]}, {"smiles": "CCN1C[C@]2(COC)CC[C@H](O)[C@@]34C5C[C@@H]6[C@@H](OC)C[C@](O)(C(CC23)C14)C5[C@H]6OC(C)=O", "note": "(some centres undefined) [Condelphine]", "values": [{"measurement": "scaled lipid accumulation score", "value": "≤ 0 (inactive)"}]}, {"smiles": "COc1cc2c(c(OC)c1OC)-c1ccc(O)c(=O)cc1[C@@H](N)CC2", "note": "[Trimethylcolchicinic acid]", "values": [{"measurement": "scaled lipid accumulation score", "value": "0.074 (inactive)"}]}, {"smiles": "O=C(NC(COc1ccc2[nH]c(=O)[nH]c2c1)c1ccccc1)c1cccn(Cc2ccc(F)c(F)c2)c1=O", "note": "(centres undefined)", "values": [{"measurement": "scaled lipid accumulation score", "setting": "library stock concentration: 80 uM", "value": "≤ 0 (inactive)"}, {"measurement": "scaled lipid accumulation score", "setting": "library stock concentration: 400 uM", "value": "≤ 0 (inactive)"}, {"measurement": "scaled lipid accumulation score", "setting": "library stock concentration: 2 mM", "value": "≤ 0 (inactive)"}, {"measurement": "scaled lipid accumulation score", "setting": "[1]", "value": "≤ 0 (inactive)"}]}, {"smiles": "COc1cc([C@@H]2c3cc4c(cc3[C@H](O)[C@H]3COC(=O)[C@H]23)OCO4)cc(OC)c1OC", "note": "[Podofilox]", "values": [{"measurement": "scaled lipid accumulation score", "setting": "library stock concentration: 4.8 mM", "value": "0.201 (inactive)"}, {"measurement": "scaled lipid accumulation score", "setting": "[1]", "value": "0.419 (inactive)"}]}, {"smiles": "COc1cc([C@@H]2c3cc4c(cc3[C@H](O)[C@H]3COC(=O)[C@H]23)OCO4)cc(OC)c1OC", "note": "[Podophyllotoxin]", "values": [{"measurement": "scaled lipid accumulation score", "value": "≤ 0 (inactive)"}, {"measurement": "scaled lipid accumulation score", "setting": "[1]", "value": "0.288 (inactive)"}]}, {"smiles": "C/C=C(\\C)C(=O)N[C@@H](c1ccccc1)[C@@H](O)C(=O)O[C@H]1C[C@@]2(O)[C@@H](OC(=O)c3ccccc3)[C@@H]3[C@]4(OC(C)=O)CO[C@@H]4C[C@H](O)[C@@]3(C)C(=O)[C@H](OC(C)=O)C(=C1C)C2(C)C", "note": "[Cephalomannine]", "values": [{"measurement": "scaled lipid accumulation score", "setting": "[2]", "value": "≤ 0 (inactive)"}, {"measurement": "scaled lipid accumulation score", "setting": "[1]", "value": "≤ 0 (inactive)"}]}, {"smiles": "O=C(CCCN1CCC2(CC1)C(=O)N(Cc1cccc(F)c1)CN2c1ccccc1)c1ccc(F)cc1.O=C(O)/C=C\\C(=O)O", "note": "[3'-Fluorobenzylspiperone maleate]", "values": [{"measurement": "scaled lipid accumulation score", "setting": "[1]", "value": "0.967 (active)"}]}, {"smiles": "O=C(NCCN1CCC2(CC1)C(=O)NCN2c1ccccc1)c1ccc2ccccc2c1", "values": [{"measurement": "scaled lipid accumulation score", "setting": "[3]", "value": "≤ 0 (inactive)"}]}, {"smiles": "O=C(CCCN1CCC2(CC1)C(=O)NCN2c1ccccc1)c1ccc(F)cc1", "note": "[Spiperone] [listing 1 of 2 here]", "values": [{"measurement": "scaled lipid accumulation score", "setting": "[4]", "value": "0.939 (active)"}]}, {"smiles": "O=C(CCCN1CCC2(CC1)C(=O)NCN2c1ccccc1)c1ccc(F)cc1", "note": "[Spiperone] [listing 2 of 2 here]", "values": [{"measurement": "scaled lipid accumulation score", "value": "0.119 (inactive)"}, {"measurement": "scaled lipid accumulation score", "setting": "[4]", "value": "0.399 (inactive)"}, {"measurement": "scaled lipid accumulation score", "setting": "[1]", "value": "≤ 0 (inactive)"}]}, {"smiles": "O=C(CCCN1CCC2(CC1)C(=O)NCN2c1ccccc1)c1ccc(F)cc1", "note": "[Spiperone hydrochloride]", "values": [{"measurement": "scaled lipid accumulation score", "setting": "[1]", "value": "0.74 (inactive) and 0.784 (inactive)"}]}, {"smiles": "CC(N)c1cccc(Cl)c1Cl", "note": "(centres undefined)", "values": [{"measurement": "scaled lipid accumulation score", "setting": "[1]", "value": "0.208 (inactive)"}]}, {"smiles": "O=C(O)c1ccc2[nH]cc(CCCCN3CC=C(c4ccccc4)CC3)c2c1", "note": "[Carmoxirole hydrochloride]", "values": [{"measurement": "scaled lipid accumulation score", "setting": "[1]", "value": "0.073 (inactive)"}]}, {"smiles": "CN1C2CC(O)CC1C1OC12", "note": "(centres undefined) [Scopine]", "values": [{"measurement": "scaled lipid accumulation score", "setting": "[2]", "value": "≤ 0 (inactive)"}, {"measurement": "scaled lipid accumulation score", "setting": "[1]", "value": "≤ 0 (inactive)"}]}, {"smiles": "CCCCCCCCCCCCCCCC(=O)OCC(COP(=O)([O-])OCC[N+](C)(C)C)OC(C)=O", "note": "(centres undefined)", "values": [{"measurement": "scaled lipid accumulation score", "setting": "[3]", "value": "0.014 (inactive)"}]}, {"smiles": "C=C(C)[C@@H]1[C@H]2OC(=O)[C@@H]1[C@]1(O)C[C@H]3O[C@]34C(=O)O[C@H]2[C@]14C.CC(C)(O)[C@@H]1[C@H]2OC(=O)[C@@H]1[C@]1(O)C[C@H]3O[C@]34C(=O)O[C@H]2[C@]14C", "note": "[Picrotin - Picrotoxinin]", "values": [{"measurement": "scaled lipid accumulation score", "setting": "[1]", "value": "≤ 0 (inactive)"}]}, {"smiles": "c1cncc(C2=NCCC2)c1", "note": "[Myosmine]", "values": [{"measurement": "scaled lipid accumulation score", "value": "≤ 0 (inactive)"}]}, {"smiles": "CC(=O)OCC1=C(C(=O)[O-])N2C(=O)[C@@H](NC(=O)CCC[C@@H](N)C(=O)[O-])[C@H]2SC1.[Zn+2]", "note": "[Cephalosporin C zinc salt]", "values": [{"measurement": "scaled lipid accumulation score", "setting": "[1]", "value": "0.329 (inactive)"}]}, {"smiles": "COc1cc2c3cc1Oc1c(OC)c(OC)cc4c1[C@@H](Cc1cccc(c1)Oc1ccc(c(O)c1)C[C@@H]3N(C)CC2)N(C)CC4", "note": "[Berbamine hydrochloride]", "values": [{"measurement": "scaled lipid accumulation score", "setting": "[1]", "value": "≤ 0 (inactive)"}]}, {"smiles": "COc1ccc(C[C@H]2NC[C@H](O)[C@H]2OC(C)=O)cc1", "note": "[Anisomycin] [listing 1 of 3 here]", "values": [{"measurement": "scaled lipid accumulation score", "setting": "[1]", "value": "0.806 (inactive)"}]}, {"smiles": "COc1ccc(C[C@@H]2NC[C@@H](O)[C@@H]2OC(C)=O)cc1", "note": "[Anisomycin]", "values": [{"measurement": "scaled lipid accumulation score", "setting": "library stock concentration: 18.8 mM", "value": "0.899 (active)"}]}, {"smiles": "COc1ccc(C[C@H]2NC[C@H](O)[C@H]2OC(C)=O)cc1", "note": "[Anisomycin] [listing 2 of 3 here]", "values": [{"measurement": "scaled lipid accumulation score", "value": "1.05 (active)"}]}, {"smiles": "COc1ccc(C[C@H]2NC[C@H](O)[C@H]2OC(C)=O)cc1", "note": "[Anisomycin] [listing 3 of 3 here]", "values": [{"measurement": "scaled lipid accumulation score", "setting": "[1]", "value": "1.39 (active)"}]}, {"smiles": "O[C@@H]1CCCC[C@H]1N1CCC(c2ccccc2)CC1", "note": "[L(-)-vesamicol hydrochloride]", "values": [{"measurement": "scaled lipid accumulation score", "value": "≤ 0 (inactive)"}]}, {"smiles": "CC(C)(C)NCC(O)COc1cccc2[nH]c(C#N)cc12", "note": "(centres undefined) [Cyanopindolol hemifumarate]", "values": [{"measurement": "scaled lipid accumulation score", "setting": "[1]", "value": "0.049 (inactive)"}]}, {"smiles": "CC(C)[C@@H]1NC(=O)[C@H](C)OC(=O)[C@@H](C(C)C)NC(=O)[C@@H](C(C)C)OC(=O)[C@H](C(C)C)NC(=O)[C@H](C)OC(=O)[C@@H](C(C)C)NC(=O)[C@@H](C(C)C)OC(=O)[C@H](C(C)C)NC(=O)[C@H](C)OC(=O)[C@@H](C(C)C)NC(=O)[C@@H](C(C)C)OC1=O", "note": "[Valinomycin]", "values": [{"measurement": "scaled lipid accumulation score", "setting": "library stock concentration: 4.5 mM", "value": "0.447 (inactive)"}]}, {"smiles": "CC1=NN=C(c2ccc(N)cc2)c2cc3c(cc2C1)OCO3", "values": [{"measurement": "scaled lipid accumulation score", "setting": "[1]", "value": "≤ -0.07 (inactive) and ≤ -0.006 (inactive)"}]}, {"smiles": "CC[C@H](C)[C@H]1O[C@]2(C=C[C@@H]1C)C[C@@H]1C[C@@H](C/C=C(\\C)[C@@H](O[C@H]3C[C@H](OC)[C@@H](O[C@H]4C[C@H](OC)[C@@H](O)[C@H](C)O4)[C@H](C)O3)[C@@H](C)/C=C/C=C3\\CO[C@@H]4[C@H](O)C(C)=C[C@@H](C(=O)O1)[C@]34O)O2.CO[C@H]1C[C@H](O[C@H]2[C@H](C)O[C@@H](O[C@@H]3/C(C)=C/C[C@@H]4C[C@@H](C[C@]5(C=C[C@H](C)[C@@H](C(C)C)O5)O4)OC(=O)[C@@H]4C=C(C)[C@@H](O)[C@H]5OC/C(=C\\C=C\\[C@@H]3C)[C@]54O)C[C@@H]2OC)O[C@@H](C)[C@@H]1O", "note": "[Abamectin]", "values": [{"measurement": "scaled lipid accumulation score", "setting": "library stock concentration: 2.3 mM", "value": "0.027 (inactive) and ≤ 0 (inactive)"}]}, {"smiles": "CC[C@H](C)[C@H]1O[C@]2(C=C[C@@H]1C)C[C@@H]1C[C@@H](C/C=C(\\C)[C@@H](O[C@H]3C[C@H](OC)[C@@H](O[C@H]4C[C@H](OC)[C@@H](O)[C@H](C)O4)[C@H](C)O3)[C@@H](C)/C=C/C=C3\\CO[C@@H]4[C@H](O)C(C)=C[C@@H](C(=O)O1)[C@]34O)O2.CO[C@H]1C[C@H](O[C@H]2[C@H](C)O[C@@H](O[C@@H]3/C(C)=C/C[C@@H]4C[C@@H](C[C@]5(C=C[C@H](C)[C@@H](C(C)C)O5)O4)OC(=O)[C@@H]4C=C(C)[C@@H](O)[C@H]5OC/C(=C\\C=C\\[C@@H]3C)[C@]54O)C[C@@H]2OC)O[C@@H](C)[C@@H]1O", "note": "[Avermectin B1]", "values": [{"measurement": "scaled lipid accumulation score", "value": "≤ 0 (inactive)"}]}, {"smiles": "CC[C@H](C)[C@H]1O[C@]2(C=C[C@@H]1C)C[C@@H]1C[C@@H](C/C=C(\\C)[C@@H](O[C@H]3C[C@H](OC)[C@@H](O[C@H]4C[C@H](OC)[C@@H](O)[C@H](C)O4)[C@H](C)O3)[C@@H](C)/C=C/C=C3\\CO[C@@H]4[C@H](O)C(C)=C[C@@H](C(=O)O1)[C@]34O)O2.CO[C@H]1C[C@H](O[C@H]2[C@H](C)O[C@@H](O[C@@H]3/C(C)=C/C[C@@H]4C[C@@H](C[C@]5(C=C[C@H](C)[C@@H](C(C)C)O5)O4)OC(=O)[C@@H]4C=C(C)[C@@H](O)[C@H]5OC/C(=C\\C=C\\[C@@H]3C)[C@]54O)C[C@@H]2OC)O[C@@H](C)[C@@H]1O", "note": "[Avermectin b1]", "values": [{"measurement": "scaled lipid accumulation score", "setting": "[1]", "value": "≤ 0 (inactive)"}]}]}
